Screening data deposited in PubChem by National Center for Advancing Translational Sciences (NCATS).
Pol iota inh = DNA polymerase iota (human) inhibition; Q9UNA4; Pol iota fluorescent replication assay, 10 min; Potency, µM (top dose mostly 115 µM), inactives show at the highest dose activity, negative = inhibition, usual class: inhibitors; 1% of 390,000 active
Target sequence (Q9UNA4 whole entry, looked up): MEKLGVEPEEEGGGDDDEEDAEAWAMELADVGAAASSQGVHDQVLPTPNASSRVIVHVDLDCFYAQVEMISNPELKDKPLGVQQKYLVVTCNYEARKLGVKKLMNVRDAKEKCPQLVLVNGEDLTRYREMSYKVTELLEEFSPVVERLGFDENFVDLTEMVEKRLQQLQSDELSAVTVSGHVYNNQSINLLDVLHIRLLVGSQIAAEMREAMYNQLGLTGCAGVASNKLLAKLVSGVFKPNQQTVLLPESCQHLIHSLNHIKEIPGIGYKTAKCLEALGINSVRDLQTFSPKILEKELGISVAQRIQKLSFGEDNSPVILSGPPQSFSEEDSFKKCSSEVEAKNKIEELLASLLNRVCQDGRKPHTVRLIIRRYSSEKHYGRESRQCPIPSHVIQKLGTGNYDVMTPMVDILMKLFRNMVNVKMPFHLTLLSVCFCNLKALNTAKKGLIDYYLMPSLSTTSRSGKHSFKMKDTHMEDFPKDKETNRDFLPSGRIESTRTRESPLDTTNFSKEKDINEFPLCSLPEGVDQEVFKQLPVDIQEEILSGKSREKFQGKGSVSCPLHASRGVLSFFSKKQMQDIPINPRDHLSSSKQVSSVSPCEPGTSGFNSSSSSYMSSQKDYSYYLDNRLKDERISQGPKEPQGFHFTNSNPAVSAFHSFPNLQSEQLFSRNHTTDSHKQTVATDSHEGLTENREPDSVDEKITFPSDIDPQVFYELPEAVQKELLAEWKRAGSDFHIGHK
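Fluorescent replication assay read twice, at 0 min and 10 min after adding 50 nM (final) substrate. Enzyme (10 nM) and compounds were first incubated 15 min at room temperature; enzyme-free buffer wells were negative controls.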
Pol eta inh = inhibitors of human DNA polymerase eta; Q9Y253; Potency, µM (highest dose often 114 µM), for inactives: top-dose activity change, negative = inhibition, hits mostly inhibitors; recombinant Pol eta, fluorescent DNA replication assay; 1.2% of 390,000 active; also: % is scaled to controls: 0 for no effect and ±100 for the full control effect
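Pol eta (10 nM) was preincubated with compounds for 15 min at room temperature, after which fluorescent replication substrate (50 nM final) was added to start the reaction. Fluorescence was read kinetically at 0 and 10 min.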
FEN1 inhibitor = inhibitors of human flap endonuclease 1; AID 588795; 0.35% of 390,000 active; Recombinant FEN1 flap cleavage, fluorescence, 15 min; Potency, µM (highest dose often 114 µM), inactives show at the highest dose activity change, negative = inhibition, actives largely listed as inhibitors; also: % is scaled to controls: 0 for no effect and ±100 for the full control effect; nearly all actives have a fitted effect of over 65% in size
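FEN1 at 10 nM preincubated with compounds 15 min at room temperature, then flap DNA substrate added at 50 nM final. Signal read at 0 and 15 min; concentration-response fitted with four-parameter Hill equation.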
WRN helicase inh = WRN helicase (human) inhibition. WRN helicase unwinding, fluorescent forked duplex, kinetic. Potency, µM (top dose mostly 114 µM), for the others: at the top dose activity change, negative = inhibition, actives largely listed as inhibitors. 0.46% of 360,000 active; also: % is scaled to controls: 0 for no effect and ±100 for the full control effect; nearly all actives have a fitted effect of over 55% in size
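WRN at 20 nM final preincubated with compound 15 min at room temperature; reaction started with 100 nM fluorophore/quencher forked duplex oligonucleotide and 2 mM ATP final. Unwinding followed kinetically by red fluorescence (ex 525, em 598 nm).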
POLB inh = DNA polymerase beta (human) inhibition | P06746 | Pol beta primer extension/strand displacement, fluorescence kinetic | Potency, µM (highest dose often 114 µM), for inactives: at the highest dose activity change, negative = inhibition, most hits filed as inhibitors | 1.3% of 340,000 active | AID 485314; also: % is scaled to controls: 0 for no effect and ±100 for the full control effect
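Pol beta (10 nM) and compounds were preincubated 15 min at room temperature, then 50 nM substrate (final) started primer extension/strand displacement. Reads were taken at 0 and 10 min; concentration-response data were fitted to a four-parameter Hill equation.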
Pol kappa inh = inhibitors of human DNA polymerase kappa; Q9UBT6; purified Pol kappa, fluorescent DNA synthesis assay, 10 min; Potency, µM (titrated, usually from 107 µM), inactives show at the highest dose activity, negative = inhibition, hits mostly inhibitors; 0.53% of 400,000 active; also: % is scaled to controls: 0 for no effect and ±100 for the full control effect
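10 nM Pol kappa was preincubated with compounds for 15 min at room temperature. Reaction started with 50 nM (final) substrate. Fluorescence read kinetically at 0 and 10 min.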
* = called active by the depositor; i = inactive; ? = inconclusive; nt = not tested or not shown; ! = not active in a repeat; [ ] = remark or other dose. Hits are enriched below; roughly 2.4% of the tested compounds scored in any of these assays. Calls follow the shape of the dose curve; as a rule, active = well fitted curve in the direction sought with a large enough effect; inconclusive = small, poorly fitted or top-dose-only effect, or another doubt; inactive = no such curve, though single readings can be large; an effect the other way counts as inactive or inconclusive. Potency is read from the fitted curve at half-maximal effect.

SMILES	Pol iota inh	Pol eta inh	FEN1 inhibitor	WRN helicase inh	POLB inh	Pol kappa inh
CC(=O)N1CCOc2ccc(S(=O)(=O)NCCc3ccc(S(N)(=O)=O)cc3)cc21	-1%	0%	16%	-3%	-13%	-17%
CCCNC(=O)c1nnsc1S(=O)c1ccc(Cl)cc1 (centres undefined)	49%	2%	?	20µM*	-3%	-11%
CCN(CC)CCNC(=O)c1ccc2c(=O)n3nc(Nc4ccccc4OC)sc3nc2c1	6%	?	?	nt	-24%	1%
CCN(CC)CCCNC(=O)c1cc2c(-c3ccc(Cl)cc3)nn(C)c2s1	?	21%	45µM*	93%	?	-23%
Cc1ccc2c(nc3s/c(=C/c4cccs4)c(=O)n32)c1C	?	20µM*	0%	-24%	32µM*	?
COc1ccc(-n2c(Cc3cccn3C)nnc2SCC(=O)NCc2ccco2)cc1	?	-7%	10%	4%[11.6 µM]	40µM*	?
CCCCCCCCCCCCCCCC[n+]1ccc(/C=C/c2c[nH]c3ccccc23)c2ccccc21	i	nt	50µM*	nt	nt	95%
O=C(O)c1cc(N(Cc2ccccc2O)Cc2ccccc2O)ccc1O	14µM*	nt	?	nt	nt	45µM*
CCCN(CCC)C(=O)c1c[nH]c2ccc(S(=O)(=O)N(C)c3ccc(Cl)cc3)cc2c1=O	29%	-4%	17%	nt	-17%	-16%[60.1 µM]
CC1=NN(c2nc(-c3ccc(C)cc3)cs2)C(=O)C1N=Nc1cccc(O)c1 (centres undefined)	?	?	-4%	-33%	13µM*	?
O=[N+]([O-])c1ccc2c(c1)C=CC2	79µM*	nt	-20%	nt	nt	79µM*
CSCC[C@H](NC(=O)[C@H](CC(C)C)NC(=O)[C@@H]1CCCN1C(=O)[C@H](Cc1ccccc1)NC(=O)[C@H](Cc1ccccc1)NC(=O)[C@H](CCC(N)=O)NC(=O)[C@H](CCC(N)=O)NC(=O)[C@@H]1CCCN1C(=O)[C@H](CCCCN)NC(=O)[C@@H]1CCCN1C(=O)[C@@H](N)CCCN=C(N)N)C(N)=O	nt	nt	nt	nt	nt	13%[60.1 µM]
COc1ccc2nc3sc(C(=O)Nc4cc(Cl)c(OC)cc4OC)cc3cc2c1	-5%	?	-14%	nt	?	0%
O=C(N/N=C/c1cccc(OC2CSC2)c1)c1ccccc1O	?	?	-7%	?	45µM*	-31%
O=C(NCc1ccccc1F)c1ccc(CN2CC(=O)N3CCCCC3C2=O)cc1 (centres undefined)	-15%	-9%	3%	nt	17%	0%
Cc1sc2nc(CSC(C)C(=O)Nc3ccccn3)[nH]c(=O)c2c1C (centres undefined)	-15%	71µM*	2%	-8%	nt	-16%
COc1ccc2cc(-c3nnc(Nc4ccccc4)s3)c(=O)oc2c1	11%	-3%	14%	nt	2%	-17%[60.1 µM]
C=CCN=c1scc(-c2ccco2)n1/N=C/c1ccc(O)c(O)c1O	1.8µM*	?	?	50µM*	-96%	22µM*
CCOc1ccc(NC(=O)CSc2oc(-c3cccs3)nc2S(=O)(=O)c2ccc(Cl)cc2)cc1	6%	-24%	4%	nt	13%	-17%
CCc1noc(C)c1C(=O)OC(C)C(=O)c1c(C)[nH]c2ccccc12 (centres undefined)	-20%	-15%	-18%	-10%	nt	-2%
CC(=O)N1CCOc2ccc(S(=O)(=O)NCc3ccc(F)cc3)cc21	71µM*	56µM*	15%	-5%[11.6 µM]	100µM*	-42%
Nc1nnc(-c2cc3c(ccc4ccccc43)oc2=O)s1	nt	nt	nt	nt	22µM*	nt
O=[N+]([O-])c1cc(/C=N\Nc2nc(-c3ccccc3)cs2)ccc1O	?	79µM*	?	?	40µM*	-25%
Cc1occc1C(=O)N/N=C/C=C/c1ccc(N(C)C)cc1	20%	-14%	4%	0%	0%	5%
Cc1ccc(C)c(/C(O)=C2/C(=O)C(=O)N(CCN3CCOCC3)C2c2ccco2)c1 (centres undefined)	?	22µM*	-19%	-32%	7.1µM*	?
SMILES	Pol iota inh	Pol eta inh	FEN1 inhibitor	WRN helicase inh	POLB inh	Pol kappa inh
CN(C)c1ccc(/C=C/c2cc3ccccc3c[n+]2C)cc1	?	nt	?	nt	nt	-38%
Cc1cc(=O)[nH]c(SCC(=O)Nc2ccc(S(N)(=O)=O)cc2)n1	40µM*	20µM*	12%	-19%	?	?
CCOC(=O)N1CCC(NC(=O)c2cccc3c2C(=O)N(c2ccc(OC)cc2)C3)CC1	?	18µM*	-1%	-27%	10µM*	50µM*
Oc1c(C(c2ccccc2F)N2CCN(c3ccccc3F)CC2)sc2nc(-c3ccco3)nn12 (centres undefined)	-4%	-7%	9%	nt	-1%	-11%[60.1 µM]
COc1ccc(C(=O)/C=C2\Sc3ccccc3N2C)cc1	44%	3%	?	?	-12%	-8%
C(=C\c1cnc2ccccc2n1)/c1ccc2c(c1)OCO2	20%	nt	4%	nt	nt	6%
COc1ccc(Cn2c(=O)c3oc4ccccc4c3n(Cc3cccc(C(F)(F)F)c3)c2=O)cc1	14%	-14%	-15%	nt	-10%	-16%
Cc1c(Cl)cccc1NC(=O)C(=O)NCCc1csc(-c2cccc(F)c2)n1	11%	-9%	3%	nt	1%	-10%[60.1 µM]
Cc1ccc(-c2cc3c(N4CCN(c5cc(C)ccc5C)CC4)nccn3n2)cc1	-4%	-5%	-13%	nt	-16%	-19%
Cc1ccc(CN2C(=O)SC(Nc3ccc(Cl)cc3)C2=O)cc1 (centres undefined)	-10%	-3%	0%	nt	-30%	-7%
CC(C)c1ccc(OCc2cc(=O)n3c(-c4ccccc4)csc3n2)cc1	?	?	12%	nt	20µM*	-24%
COC(=O)[C@@H]1C[C@]2(Br)c3ccccc3N(S(=O)(=O)c3ccccc3)[C@@H]2N1C(=O)OC	-16%	-12%	3%	0%	nt	3%
Cc1csc(N2CCN(c3cc4nc(-c5ccncc5)[nH]c4cc3Cl)CC2)n1	?	8%	1%	-9%	35µM*	-24%
CCOC(=O)NC1(NC2CCCCC2)Oc2ccccc2O1	71µM*	-1%	-14%	-27%	25µM*	79µM*
CCSc1nnc(SCC(=O)Nc2cc(C)on2)s1	45µM*	?	12%	-12%	nt	?
NCCOB(c1ccccc1)c1ccccc1	nt	nt	nt	nt	nt	-5%[60.1 µM]
